Results on 13 molecules are retold here after PubChem BioAssay.

Calls of active or inactive are those of the source.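 How the source made its calls, unless noted: active means inhibition above 20% together with a positive visual image hit; inconclusive means visual image hit but inhibition not above 20%; inactive means no visual image hit.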

A short description of assay [1]: inhibitors of TNFa-induced NFkB p65 translocation, primary screen, imaging, HUVEC, MLSMR starter and 10KST1 sets (AID 438).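 Further: compound added about 3h40 before a 20 min TNFalpha stimulation.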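 On inhibition: signal is the nuclear over cytoplasmic p65 intensity ratio per well.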 The settings on record: HUVEC TNFa-induced p65 nuclear translocation; cell count: measured here: nuclei count (cytotoxicity indicator), at 2.08 µM; inhibition: at 2 µM, stronger effect = higher value, 0% TNFa-plus-vehicle, 100% no-TNFa wells.
The nature of assay [2]: reduction of polyQ htt aggregates in cells – imaging, exon1htt(103Q)mCFP cells, high-content imaging, primary screen (AID 483;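 active means visual image review flags a hit and inhibition of aggregation exceeds 20%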;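 further: compound exposure lasted 3 days before fixation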;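 on nuclei count: percent of the per-plate median nuclei count of sample wells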). The conditions noted are these: exon1htt(103Q)mCFP cell line, aggregate imaging, at 2 µM; inhibition of aggregation: stronger effect = higher value; nuclei count: measured here: cell count, toxicity.
Assay [3] can be described thus: endothelial E-selectin expression blockers – imaging, HUVEC, immunofluorescence, MLSMR starter and 10KST1 sets, primary screen (AID 487;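 active means visually confirmed hit in the image check and inhibition above 20%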;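 on inhibition: signal is fraction of cell area covered by stained E-selectin grains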;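 on nuclei count: 100% = median nuclei count of all wells on the same plate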). The conditions noted are these: HUVEC TNFalpha-induced E-selectin immunofluorescence imaging, at 2 µM; inhibition: stronger effect = higher value; nuclei count: measured here: cell number, toxicity.
Assay [4] addresses Voltage-gated potassium channel subunit beta-2 (Rattus norvegicus) (UniProt P62483). The experiment in a line: inhibitors of rat Kvbeta2 reductase activity – biochemical, NADPH fluorescence, primary screen (AID 622;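 active means fluorescence slope higher than the sample average by over 3 SD, cut at about -0.22 in these data, passing the limit was not always enough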;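 further: slope of raw intensity against log time taken from 70 to 1610 s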). The settings on record: recombinant KvBeta, 4-cyanobenzaldehyde reduction, at 10 µM, stronger effect = higher value.
Assay [5] has the same target. Kind of assay: enhancers of rat Kvbeta2 NADPH turnover – biochemical, NADPH fluorescence, primary screen (AID 623;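 active means NADPH fluorescence slope more negative than the mean of all samples by about 3 SD, 99.7% confidence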;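 further: fluorescence intensity change per second fitted from 20 to 320 s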). The settings on record: Recombinant KvBeta, NADPH fluorescence decrease slope, 10 min; at 10 µM; stronger effect = lower value.
Assay [6] deals with Alpha-2C adrenergic receptor (Homo sapiens) (UniProt P18825). The experiment in a line: compounds altering alpha2C-coupled GIRK flux – cell-based, HEK293 alpha2C/GIRK1/2, thallium flux, primary screen (AID 624;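 active means fluorescence slope after compound addition differing from the mean of all screened samples at 99.7% confidence, in either direction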;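 further: slope of fluorescence ratio to pre-addition baseline per second over 15 to 24 s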). The conditions noted are these: thallium flux BTC fluorescence, at 10 µM, actives lie on both sides.
Sequence of Alpha-2C adrenergic receptor (Homo sapiens) (P18825 whole entry, looked up): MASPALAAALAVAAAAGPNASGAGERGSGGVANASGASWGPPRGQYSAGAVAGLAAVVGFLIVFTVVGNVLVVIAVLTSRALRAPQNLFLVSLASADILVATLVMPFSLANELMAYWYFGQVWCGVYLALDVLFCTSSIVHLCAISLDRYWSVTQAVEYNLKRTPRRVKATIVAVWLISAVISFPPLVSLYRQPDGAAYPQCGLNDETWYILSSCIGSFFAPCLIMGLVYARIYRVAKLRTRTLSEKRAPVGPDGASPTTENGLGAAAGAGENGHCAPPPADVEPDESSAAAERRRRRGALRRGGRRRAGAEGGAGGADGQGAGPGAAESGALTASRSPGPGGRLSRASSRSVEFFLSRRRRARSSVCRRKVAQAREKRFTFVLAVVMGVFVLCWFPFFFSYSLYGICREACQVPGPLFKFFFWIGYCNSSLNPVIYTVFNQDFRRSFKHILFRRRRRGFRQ
Assay [7] can be described thus: blockers of RIG-like receptor reporter activation – cell-based, Sendai virus stimulus, luciferase, 10K MLSCN set, TLR/RLR signaling modifier project, primary screen (AID 602276;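 active means inhibition at or above 50% at 10 µM; inactive means inhibition below 50%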;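 further: firefly luciferase from ISG56 promoter only with Renilla not read in this screen; 0% = Sendai virus plus DMSO and 100% = medium plus DMSO without virus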). The settings on record: HEK293 RL24 IRF3 luciferase reporter, at 10 µM, stronger effect = higher value.
Assay [8] can be described thus: TLR3 IRF3 reporter activation blockers – cell-based, poly I:C stimulus, luciferase, 10K MLSCN set, primary screen (AID 602277;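 active means inhibition of the reporter signal at or above 50%; inactive means inhibition below 50%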). The settings on record: HEK293-TLR3 RL24 IRF3 luciferase reporter, at 10 µM, stronger effect = higher value. (In a reporter assay the amount or activity of a reporter protein is the signal.)

Sequence of Voltage-gated potassium channel subunit beta-2 (Rattus norvegicus) (P62483 whole entry, looked up): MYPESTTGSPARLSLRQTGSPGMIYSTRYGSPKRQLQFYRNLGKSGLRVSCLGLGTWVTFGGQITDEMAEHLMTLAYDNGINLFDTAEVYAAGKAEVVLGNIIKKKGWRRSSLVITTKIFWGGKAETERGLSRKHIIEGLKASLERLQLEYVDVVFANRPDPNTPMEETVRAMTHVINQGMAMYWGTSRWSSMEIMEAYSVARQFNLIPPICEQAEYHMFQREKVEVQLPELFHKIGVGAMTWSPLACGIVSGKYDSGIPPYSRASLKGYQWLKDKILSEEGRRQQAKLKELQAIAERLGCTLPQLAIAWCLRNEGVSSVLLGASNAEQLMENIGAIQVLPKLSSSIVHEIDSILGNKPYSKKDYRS

The inhibition is the drop in the measured response relative to a control, in per cent. With `Cc1ccc(Cn2c(NCCc3ccccc3)nc3c2c(=O)n(C)c(=O)n3C)cc1`, in assay [1], the cell count came out at 368. Besides, the inhibition in assay [1] is 6.8% (inactive); in assay [3], -203% (inactive); in assay [7], 34.6% (inactive); in assay [8], 29.6% (inactive). In addition, the inhibition of aggregation in assay [2] was 6.1% (inactive). The nuclei count in assay [2] stood at 98.7%; in assay [3] it was 108%. The fluorescence slope in assay [4] is -0.597 (inactive). Further, the NADPH fluorescence slope in assay [5] was -6.3e-06 (inactive). In assay [6], the slope was 0.00517 (inactive).

As to `CC(C)OC(=O)CSc1nnc(-c2ccccn2)n1-c1ccccc1`, the cell count in assay [1] was determined as 306. Besides, the inhibition is 1.6% (inactive) in assay [1], -11.2% (inactive) in assay [3], 4.23% (inactive) in assay [7] and 6.06% (inactive) in assay [8]. Also, the inhibition of aggregation in assay [2] was -8.2% (inactive). Besides, the nuclei count in assay [2] came out at 102%; in assay [3], 99.6%. Also, the fluorescence slope in assay [4] was -0.429 (inactive). In addition, in assay [5], the NADPH fluorescence slope was -7.9e-05 (inactive). In addition, the slope in assay [6] is 0.00479 (inactive).

Consider `Cc1c(C#N)c2ccccc2n1CC(=O)N1CCc2ccccc2C1`, for which the cell count in assay [1] was determined as 583. The inhibition in assay [1] was 6% (inactive); in assay [3], 11.5% (inactive); in assay [7], -9.66% (inactive); in assay [8] it was 21.9% (inactive). For the same molecule, the inhibition of aggregation in assay [2] was 8.7% (inactive). Further, the nuclei count in assay [2] amounted to 95.3%; in assay [3], 114%. The fluorescence slope in assay [4] is -0.581 (inactive). Moreover, the NADPH fluorescence slope in assay [5] is -4.4e-05 (inactive). Besides, in assay [6], the slope was 0.00747 (inactive).

Turning to `Cc1onc(-c2ccccc2Cl)c1C(=O)NCCn1c(C)cc2ccccc21`, in assay [1], the cell count turned out to be 677. Further, the inhibition in assay [1] is 9% (inactive); in assay [3], -37.1% (inactive); in assay [7], 15.6% (inactive); in assay [8], 36.3% (inactive). Moreover, in assay [2], the inhibition of aggregation was 7.9% (inactive). Also, the results for the nuclei count in assay [2] and in assay [3] were 79.4% and 124%, respectively. In addition, in assay [4], the fluorescence slope is -0.419 (inactive). In addition, the NADPH fluorescence slope in assay [5] is -1.5e-05 (inactive). In addition, in assay [6], the slope is 0.00456 (inactive).

With `CCOc1ccccc1NC(=O)NC1CCN(CC(=O)Nc2ccc3c(c2)OCCO3)CC1`, in assay [1], the cell count was found to be 285. Further, the inhibition was -4.8% (inactive) in assay [1], -0.8% (inactive) in assay [3], 19.4% (inactive) in assay [7] and 26.5% (inactive) in assay [8]. Further, in assay [2], the inhibition of aggregation is 2% (inactive). The nuclei count in assay [2] worked out at 115%; in assay [3], 87.4%. Moreover, the fluorescence slope in assay [4] is -0.499 (inactive). In assay [5], the NADPH fluorescence slope was 4.9e-05 (inactive). Further, in assay [6], the slope is 0.00583 (inactive).

For the molecule `CCC1CCCCN1C(=O)CSc1nnc(-c2ccco2)o1` (stereo not drawn), the cell count in assay [1] amounted to 368. Also, the inhibition is 4.2% (inactive) in assay [1], -80.6% (inactive) in assay [3], -35.7% (inactive) in assay [7] and -88.3% (inactive) in assay [8]. Further, the inhibition of aggregation in assay [2] is -17.6% (inactive). Besides, the nuclei count in assay [2] was 100%; in assay [3], 104%. The fluorescence slope in assay [4] is -0.487 (inactive). The NADPH fluorescence slope in assay [5] is -7.3e-05 (inactive). In addition, the slope in assay [6] was 0.00444 (inactive).

For the molecule `Cn1nnnc1SCC(=O)Nc1ccccc1-c1ccccc1`, the cell count in assay [1] came to 484. Moreover, the inhibition in assay [1] was -8.7% (inactive); in assay [3] it was -80.2% (inactive); in assay [7] it was 6.85% (inactive); in assay [8], -4.74% (inactive). Further, the inhibition of aggregation in assay [2] was 14.7% (inactive). Moreover, the nuclei count in assay [2] was 87.9%; in assay [3], 114%. For the same molecule, in assay [4], the fluorescence slope was -0.302 (inactive). Further, the NADPH fluorescence slope in assay [5] is -1.3e-05 (inactive). For the same molecule, the slope in assay [6] is 0.00645 (inactive).

Take `COc1ccc2c(c1)C(=O)N(c1ccccc1OC)C(=O)C2`: in assay [1], the cell count stood at 320. Further, the inhibition in assay [1] was -3.9% (inactive); in assay [3], -22% (inactive); in assay [7], 14.7% (inactive); in assay [8] it was 10.2% (inactive). In addition, the inhibition of aggregation in assay [2] was -3.2% (inactive). The nuclei count in assay [2] was 80.8%; in assay [3] it was 110%. Further, the fluorescence slope in assay [4] is -0.401 (inactive). In addition, the NADPH fluorescence slope in assay [5] is -3.7e-05 (inactive). Moreover, the slope in assay [6] was 0.0052 (inactive).

Consider `c1ccc(OCCCn2nnc(-c3cccnc3)n2)cc1`, for which the cell count in assay [1] worked out at 340. The inhibition in assay [1] was 0.3% (inactive); in assay [3], -79.2% (inactive); in assay [7], 2.51% (inactive); in assay [8] it was -2.63% (inactive). Besides, in assay [2], the inhibition of aggregation is 12.8% (inactive). In addition, the figures for the nuclei count in assay [2] and in assay [3] were 95.2% and 121%, respectively. Moreover, the fluorescence slope in assay [4] was -0.343 (inactive). Also, the NADPH fluorescence slope in assay [5] is 4.3e-06 (inactive). Also, the slope in assay [6] was 0.0037 (inactive).

For the molecule `COc1cc(C2c3c(oc4c(C)cc(C)cc4c3=O)C(=O)N2Cc2cccnc2)ccc1O` (stereo not drawn), the cell count in assay [1] turned out to be 627. Also, the inhibition was -2.7% (inactive) in assay [1], 12.8% (inactive) in assay [3], 16.4% (inactive) in assay [7] and 21.2% (inactive) in assay [8]. Also, in assay [2], the inhibition of aggregation was 0.2% (inactive). Moreover, the values for the nuclei count in assay [2] and in assay [3] were 107% and 99.8%, respectively. Further, the fluorescence slope in assay [4] is -0.476 (inactive). For the same molecule, the NADPH fluorescence slope in assay [5] was -3.3e-05 (inactive). The slope in assay [6] is 0.00579 (inactive).

As to `CCc1ccccc1NC(=O)CCc1nc(-c2ccc(C)cc2)no1`, the cell count in assay [1] worked out at 415. The inhibition in assay [1] is -1% (inactive); in assay [3] it was 14.1% (inactive); in assay [7], 14.1% (inactive); in assay [8], 47.2% (inactive). In assay [2], the inhibition of aggregation is -4% (inactive). Also, the nuclei count in assay [2] stood at 103%; in assay [3], 86.3%. Also, the fluorescence slope in assay [4] was -0.299 (inactive). Besides, the NADPH fluorescence slope in assay [5] was 1.2e-05 (inactive). Moreover, the slope in assay [6] is 0.00374 (inactive).

Regarding `Nc1cc(-c2ccc(Br)cc2)nn1S(=O)(=O)c1ccccc1`, the cell count in assay [1] was 807. Also, the inhibition in assay [1] is 6.9% (inactive); in assay [3], -57.9% (inactive); in assay [7], 6.44% (inactive); in assay [8], 32.2% (inactive). The inhibition of aggregation in assay [2] is -1% (inactive). For the same molecule, the values for the nuclei count in assay [2] and in assay [3] were 93.9% and 109%, respectively. Further, the fluorescence slope in assay [4] is -0.609 (inactive). Moreover, in assay [5], the NADPH fluorescence slope was -1.6e-05 (inactive). The slope in assay [6] is 0.00722 (inactive).

For `O=C(NCCCn1ccnc1)c1cnn2c1NC(c1ccccc1)CC2C(F)(F)F` (stereo not drawn), the cell count in assay [1] worked out at 616. Also, the inhibition in assay [1] is -4.9% (inactive); in assay [3], 6.6% (inactive); in assay [7] it was -0.0558% (inactive); in assay [8], 15.6% (inactive). In addition, in assay [2], the inhibition of aggregation is -5.5% (inactive). Further, the nuclei count in assay [2] worked out at 98.3%; in assay [3], 93%. Besides, the fluorescence slope in assay [4] is -0.389 (inactive). Further, in assay [5], the NADPH fluorescence slope is 3.1e-05 (inactive). For the same molecule, the slope in assay [6] is 0.00374 (inactive).
